# Screening results (PubChem)
# Only some compounds are listed: those with a hit (about 3.7% of all), similar ones and a draw of the others.
# TIM10 inh: growth inhibitors of TIM10 yeast strain. S. cerevisiae TIM10 strain growth, BacTiter-Glo luminescence, 24 h. inhibition, % at 10 µM. 330,000 compounds, 1.4% hits;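 active = inhibition of 40% or more at the single tested concentration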;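 also: wild-type TIM10 isogenic control strain grown at permissive 25 °C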
# tim23-1 inh: tim23-1 yeast growth inhibition | S. cerevisiae tim23-1 growth, BacTiter-Glo luminescence, 24 h | inhibition, % at 20 µM | 330,000 compounds, 1.3% hits | AID 463212;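 active = growth inhibition of the mutant yeast at or above 50%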;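 also: temperature-sensitive mutant grown at 25 °C; plate controls were DMSO-treated mutant yeast for no effect and medium wells lacking yeast for full effect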
# PfHsp90 set2: reduces growth (ATP signal) of yeast expressing P. falciparum Hsp90 | inhibition, % at 9.4 µM | S. cerevisiae expressing PfHsp90, BacTiter-Glo ATP, 48 h; yeast lacking PDR1 and PDR3 efflux regulators | 310,000 compounds, 0.32% hits;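 active = every replicate shows inhibition above about 80%, whatever the replicate mean, limit read from the data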;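 also: 0% = DMSO neutral controls and 100% = 20 µM radicicol positive controls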
# tim10-1 inh: inhibits growth of tim10-1 mutant yeast | inhibition, % at 20 µM | AID 463190 | S. cerevisiae tim10-1 ts strain growth, BacTiter-Glo, 24 h | 330,000 compounds, 2.2% hits;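 active = inhibition of at least 40%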;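 also: mutant grown at 25 °C; 0% = DMSO wells with yeast and 100% = wells holding no yeast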
# V-ATPase pH: yeast V-ATPase proton transport regulation by pHLuorin; S. cerevisiae, pHLuorin cytosolic pH fluorescence; 350,000 compounds, 0.37% hits; response, % at 10 µM; AID 504577; in the data active = response mostly above about 7.3%, no sharp cut-off; inactive = mostly below about 5.4%; also: actives read high
# tim10-1 confirm: tim10-1 yeast growth inhibition, confirmed; shares compounds with tim10-1 inh; S. cerevisiae tim10-1 ts strain growth, BacTiter-Glo, 24 h; inhibition, % at 20 µM; 7,400 compounds, 56% hits; AID 463213;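 active = inhibition of yeast growth at or above a set limit in either of two repeat tests at 20 µM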;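 also: tim10-1 mutant grown at permissive 25 °C to find synthetic lethal compounds; 0% = DMSO yeast wells and 100% = medium wells without yeast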
# Active calls of the source: *; nt = no result shown.
SMILES,TIM10 inh,tim23-1 inh,PfHsp90 set2,tim10-1 inh,V-ATPase pH,tim10-1 confirm
COc1ccc(OCC(=O)Nc2cccc(S(=O)(=O)N(C)c3ccccc3)c2)c([N+](=O)[O-])c1,-9.2,-7.5,-4.1,1.5,-3.5,nt
CC1CCC/C(=N\NC(=S)NCc2ccccc2)C1 (stereo unspecified),28.1,34.7,2.6,40.8*,0.2,31.6*
N#Cc1ccccc1NC(=O)CSc1nnc(-c2ccccc2)n1-c1ccccc1,15.7,12.0,8.8,24.3,2.6,nt
COc1cccc(NC(=O)CNC(=O)Cn2cnc3sc(C)c(C)c3c2=O)c1,2.6,-2.7,15.8,-2.7,-9.3,nt
COc1ccc2cc(CCNC(=O)c3cc4ccccc4o3)c(=O)[nH]c2c1,12.5,-35.0,-19.7,-31.7,-5.4,nt
Cc1ccc(S(=O)(=O)n2nc(OC(=O)c3ccccc3C)cc2N)cc1,26.4,30.2,7.4,14.2,2.0,nt
CCc1c(C)nc2ncnn2c1Nc1ccc(C)cc1,-7.4,5.9,5.3,2.4,2.5,nt
CC(=O)N1CCN(c2cc(N3CCc4ccccc4C3)c(F)cc2[N+](=O)[O-])CC1,24.7,43.4,nt,51.9*,0.8,32.3*
CC(C)N=C1NN=C(c2ccc(Cl)c(Cl)c2)CS1,11.8,35.6,-7.8,48.3*,1.0,24.6
COc1ccc2c(c1)C(=O)N(c1ccccc1C)C(=O)C2(C)C,33.2,32.1,6.7,47.3*,1.2,29.6
Cc1ccccc1C(=O)NCC(=O)OC(C)C(=O)NC(C)CCc1ccccc1 (stereo unspecified),6.6,11.4,4.3,12.6,1.0,nt
COC(=O)COc1ccc(S(=O)(=O)N2CCN(c3ccccc3F)CC2)cc1C,8.4,23.7,-17.7,41.3*,5.7,30.9*
COc1ccccc1CC1CC(=O)N(c2ccc([N+](=O)[O-])cc2)C1=O (stereo unspecified),nt,nt,nt,nt,2.5,nt
CN(C)S(=O)(=O)c1cccc(NC(=O)COc2cccc3ccccc23)c1,16.0,30.0,nt,41.1*,-1.8,32.7*
COc1cccc(NC(=O)COc2ccc3c(c2)CCC3)c1,8.7,17.9,1.1,-35.0,-1.2,nt
Cc1ccc(S(=O)(=O)N2CC3(O)CN(C(=O)OC(C)C)N(C(=O)OC(C)C)CC3(OC(=O)NCc3ccccc3)C2)cc1 (stereo unspecified),nt,nt,nt,nt,1.1,nt
Cc1ccc(S(=O)(=O)N(CC#N)CC#N)cc1,-4.7,3.6,-8.9,-2.2,0.9,nt
O=C(OC1CCCCC1=O)c1cc(S(=O)(=O)N2CCOCC2)ccc1F (stereo unspecified),15.3,20.2,4.0,24.5,6.3,nt
COc1ccc(-c2nc(CN3CCC(C(=O)N4CCOCC4)CC3)c(C)o2)cc1C,6.4,1.7,29.7,-8.5,3.0,nt
CC(C(=O)NCCCc1ccccc1)n1cccc1C(=O)c1ccccc1 (stereo unspecified),25.2,42.0,10.1,27.4,3.1,nt
Cc1ccnc(SCCn2c(N3CCC(C)CC3)nc3c2c(=O)n(C)c(=O)n3C)n1,30.1,31.8,1.0,45.1*,-0.3,28.1
CC(C)(C)N(Cc1ccccc1)C(=O)COC(=O)CNS(=O)(=O)c1ccc2ccccc2c1,7.6,26.0,-8.7,16.2,3.4,nt
CC(C)Oc1ccc(CSc2nnc3n(C)c(=O)c4c5c(sc4n23)CCCC5)cc1,13.6,-6.2,-3.9,35.2,0.0,nt
CCOc1ccc(C2Nc3cccc4cccc(c34)N2)cc1OC,6.4,17.2,3.4,16.4,1.7,nt
OCCC1CN(Cc2cccn2-c2ncccn2)CCN1CCc1ccccc1 (stereo unspecified),-6.5,7.9,nt,0.6,4.5,nt
SMILES,TIM10 inh,tim23-1 inh,PfHsp90 set2,tim10-1 inh,V-ATPase pH,tim10-1 confirm
COCCNC(=O)C(c1ccc(Cl)cc1)N(CCOC)C(=O)CCC(=O)Nc1ccccn1 (stereo unspecified),8.4,2.2,14.3,-1.4,3.7,nt
CCOC(=O)N1CCN(Cc2cc(=O)oc3ccc4ccccc4c23)CC1,25.0,34.6,2.7,30.0,0.6,nt
COCCNC(=O)/C(C#N)=C/c1cccc(NC(=O)c2ccccc2Cl)c1,26.9,31.0,11.2,38.4,14.3,nt
COc1ccc(C(C[N+](=O)[O-])C2(c3ccc(OC)c(OC)c3)C(=O)c3ccccc3C2=O)cc1 (stereo unspecified),nt,nt,104.7*,nt,8.5,nt
C/C(CC(=O)Nc1ccc(N(C)C)cc1)=N\NC(=O)c1ccccn1,19.6,22.4,18.8,49.4*,5.8,32.0*
O=C(O)c1cccc2c1-c1ccc([N+](=O)[O-])cc1C2=O,nt,nt,-1.6,nt,5.5,nt
Cc1ccc(S(=O)(=O)/C(C#N)=C/c2c[nH]c3ccccc23)cc1,29.8,34.8,-6.8,49.4*,1.5,24.2
Cc1ccc(NC(=O)Nc2cccs2)cc1,-2.3,-16.9,3.9,-43.1,23.3*,nt
COc1ccc(CCNc2oc(COc3ccccc3)nc2C#N)cc1,5.2,18.8,18.0,47.0*,3.5,43.2*
Cc1ccc(C(=O)ONc2ccc(N=NC(=O)c3ccccc3O)cc2)cc1,19.3,25.9,-6.2,43.4*,-1.1,1.6
Cc1cccc(-c2n[nH]nc2C2=CC(=O)CC(C)(C)C2)c1,nt,nt,nt,nt,-1.5,nt
COc1ccc(OC)c(NC(=S)NCc2ccccc2OC)c1,14.5,26.9,-2.8,22.9,1.8,nt
Cc1cccc(C)c1NC(=S)N(Cc1ccccc1)Cc1cccs1,24.1,34.1,-39.0,42.1*,-0.3,39.2*
Cc1cccn2cc(CSc3nnc(Nc4ccc(C(C)C)cc4)s3)nc12,16.9,16.4,1.8,44.9*,-3.0,28.1
CC(=O)Nc1ccc(NC(=O)C(C)OC(=O)/C=C/c2cnc3ccccc3n2)cc1 (stereo unspecified),1.9,-4.1,-11.9,4.1,2.6,nt
O=c1c(OCc2ccccc2)cccn1Cc1ccccc1,nt,nt,nt,nt,1.5,nt
Cc1ccc(S(=O)(=O)/N=C2/NC(=O)/C(=C\c3cc(Br)cc(Br)c3O)S2)cc1,38.4,36.5,7.7,41.8*,1.3,37.0*
CC(=O)c1ccc(N2CCC(c3cc(-c4ccc(Cl)cc4Cl)n[nH]3)CC2)c([N+](=O)[O-])c1,35.5,16.4,nt,43.6*,1.9,22.3
Cn1nc(-c2ccc(Cl)cc2)c2cc(C(=O)N3CCN(C(=O)c4ccco4)CC3)sc21,23.8,33.1,-8.1,41.2*,-2.6,4.7
CCc1c(C)[nH]n(-c2nc(-c3cccc([N+](=O)[O-])c3)cs2)c1=O,17.5,0.3,23.6,16.9,2.2,nt
CCOC(=O)C1(Cc2ccccc2)C(=O)N(CCCN(C)C)c2ccccc21 (stereo unspecified),-11.7,-11.8,nt,-1.7,-3.6,nt
CC(=C\c1ccco1)/C=C(\C#N)C(=O)NCCc1c[nH]c2ccccc12,37.8,30.9,19.5,43.2*,-0.1,42.3*
CC(CNC(=O)CCc1nnc(CCC2CCCCC2)o1)c1ccccc1 (stereo unspecified),22.9,21.0,-29.6,40.0,-0.5,33.5*
Cc1ccc(S(=O)(=O)n2nc(OC(=O)C3CCCCC3)cc2N)cc1,30.2,24.1,-2.2,42.2*,3.8,28.0
